Bioassay records deposited in PubChem by NMMLSC.
Most compounds without a hit are left out; they make up all but 1.6% or so of the library.
VLA-4 antagonist: inhibitors of LDV-FITC binding to Mn2+-activated VLA-4, primary screen, Jurkat cells; LDV-FITC binding with Mn2+, flow cytometry; 100% = Mn2+-driven binding gain fully reversed; inhibition, % at 10 µM (by protocol); actives 0.2% (n = 24,000); AID 529, 2006;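 active means inhibition above 50%; inconclusive means compound itself fluorescent, judged against control cell fluorescence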;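 further: 0% = Mn2+ stimulated cells lacking compound and 100% = ligand binding without Mn2+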
Autofluor Jurkat: compound autofluorescence on Jurkat cells, primary screen, artefact control for VLA-4 allosteric ligand project, cell-based, flow cytometry; hits give high values; 1 = vehicle-only cell background; fluorescence ratio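 (tested at 10 µM compound in the well)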; actives 0.61% (n = 24,000);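 active means fluorescence ratio above 2.44, which is 1 plus 3 SD of all ratios; inconclusive means signal too bright to measure linearly, ratio around 10 or more; inactive means fluorescence ratio below 2.44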;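 further: green fluorescence of cells measured with 488 nm excitation and 530 nm emission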
VLA-4 allo ag: enhancers of LDV-FITC binding to VLA-4 integrin, primary screen, Jurkat cells, flow cytometry. Integrin alpha-4 (Homo sapiens), P13612. activation, % at 10 µM (by protocol). 24,000 tested, under 10 active. AID 528, 2006;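 active means fluorescent ligand binding to cells raised by more than 40% of the manganese-induced maximum; inconclusive means compound's own fluorescence above 85% of the ligand control signal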;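 further: 0% = ligand binding without compound and 100% = manganese-stimulated maximal binding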
Prostate diff: activators of LNCaP prostate cell differentiation, primary screen, flow cytometry side scatter. actives 0.56% (n = 24,000). AID 795, 2007. side scatter shift, % at 10 µM. 4 d;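 active means side scatter shift above 30%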;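 further: androgen-responsive LNCaP prostate cancer cells in charcoal-stripped serum medium; percent of cells past a gate set so DMSO wells show 10% shift; higher shift means more granular cells and more differentiation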
Proteasome disasm: inhibitors of ATP-driven 26S proteasome dissociation, primary screen, biochemical, bead-based flow cytometry, GFP-tagged proteasome; inhibition of disassembly, % (test concentration not listed); AID 751, 2007; anti-FLAG beads, GFP-proteasome disassembly; actives 0.2% (n = 24,000);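 active means inhibition of disassembly above about 33%, limit read from the data; inconclusive means likely self-fluorescent, control bead median signal at least 40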;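 further: plate controls were ATP control with full disassembly for no effect and ATP-gamma-S intact proteasomes for full effect; higher percent means more bead fluorescence retained so stronger block of disassembly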
Starred values were filed as active, the others as inactive; ? = inconclusive.

SMILES	VLA-4 antagonist	Autofluor Jurkat	VLA-4 allo ag	Prostate diff	Proteasome disasm
Clc1ccc(COC(Cn2ccnc2)c2ccc(Cl)cc2Cl)c(Cl)c1 (stereo not drawn)	5.5	1.09	-18.0	2.0	0.1
CC(C)[C@@]1(NC(=O)[C@@H]2C=C3c4cccc5[nH]cc(c45)C[C@H]3N(C)C2)O[C@@]2(O)[C@@H]3CCCN3C(=O)[C@H](Cc3ccccc3)N2C1=O	?	3.51*	?	9.0	18.1
